Results taken from PubChem BioAssay (NCATS).
Results filed as inconclusive are left out. Entries that show only a call come without a potency. Active and inactive are the calls of the source. Calls follow the shape of the dose curve; as a rule, active = well fitted inhibition curve with a large enough effect; inconclusive = small, poorly fitted or top-dose-only effect; inactive = flat fitted curve, though single readings scatter.

system: not listed separately; experiment: Drug repurposing screens with cells derived from glioblastoma tumor samples (AID 1345199); conditions: GBM patient neurospheres viability, ATP luminescence, 48 h; at 45.9 µM (top of the series); tumour line D; also: nearly all actives have a fitted effect of over 40% in size
How it was run: (§1)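 Primary testing used CD133+ neurospheres from four GBM patients, seven concentrations, 48 h exposure and ATP-based viability; confirmation added three slower-growing patient lines.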
Potency is read from the fitted curve at half-maximal effect.

| SMILES | activity, negative = cell killing |
| --- | --- |
| NCC(=O)O | 4.74% (inactive) |
| O=C(O)CCC(=O)OC[C@@H](NC(=O)C(Cl)Cl)[C@H](O)c1ccc([N+](=O)[O-])cc1 | -13.5% (inactive) |
| O=C(COCCOCCOCC(=O)Nc1c(I)cc(I)c(C(=O)O)c1I)Nc1c(I)cc(I)c(C(=O)O)c1I | -4.14% (inactive) |
| CC(=O)[C@@]1(O)CC[C@H]2[C@@H]3C[C@H](C)C4=CC(=O)CC[C@]4(C)[C@H]3CC[C@@]21C | -15.6% (inactive) |
| OC[C@]1(O)OC[C@@H](O)[C@H](O)[C@@H]1O | -1.03% (inactive) |
| Cc1ncc(CO)c(CO)c1O | -6.71% (inactive) |
| Oc1ccccc1 | -14.6% (inactive) |
| CCCCC(=O)OCC(=O)[C@H]1[C@H](C)C[C@H]2[C@@H]3C[C@H](F)C4=CC(=O)C=C[C@]4(C)[C@@]3(F)[C@@H](O)C[C@@]21C | -9.99% (inactive) |
| COc1cc(C=O)ccc1O | 2.3% (inactive) |

same assay, conditions: GBM patient neurospheres viability, ATP luminescence, 48 h; at 46.1 µM (top of the series); tumour line C

| SMILES | activity, negative = cell killing |
| --- | --- |
| NCC(=O)O | -6.24% (inactive) |
| O=C(O)CCC(=O)OC[C@@H](NC(=O)C(Cl)Cl)[C@H](O)c1ccc([N+](=O)[O-])cc1 | -13.1% (inactive) |
| O=C(COCCOCCOCC(=O)Nc1c(I)cc(I)c(C(=O)O)c1I)Nc1c(I)cc(I)c(C(=O)O)c1I | 15.8% (inactive) |
| CC(=O)[C@@]1(O)CC[C@H]2[C@@H]3C[C@H](C)C4=CC(=O)CC[C@]4(C)[C@H]3CC[C@@]21C | -11.3% (inactive) |
| OC[C@]1(O)OC[C@@H](O)[C@H](O)[C@@H]1O | 12.8% (inactive) |
| Cc1ccccc1N1CCN(CCc2nnc3n2CCCC3)CC1 | 19.6% (inactive) |
| Cc1ncc(CO)c(CO)c1O | 3.74% (inactive) |
| Oc1ccccc1 | -15.8% (inactive) |
| CCCCC(=O)OCC(=O)[C@H]1[C@H](C)C[C@H]2[C@@H]3C[C@H](F)C4=CC(=O)C=C[C@]4(C)[C@@]3(F)[C@@H](O)C[C@@]21C | 14.8% (inactive) |
| CN1C(CSCC(F)(F)F)Nc2cc(Cl)c(S(N)(=O)=O)cc2S1(=O)=O (stereo unspecified) | -15.1% (inactive) |
| COc1cc(C=O)ccc1O | -15.5% (inactive) |

same assay, conditions: GBM patient neurospheres viability, ATP luminescence, 48 h; tumour line A

| SMILES | Potency |
| --- | --- |
| C[C@@]12CCC[C@H]1[C@@H]1CC[C@H]3C[C@@H](O)CC[C@]3(C)[C@H]1CC2 | 7.08 µM (active) |
| c1ccc(C(O[C@H]2CCCN(CCc3ccc4c(c3)OCO4)C2)c2ccccc2)cc1 | 11.2 µM (active) |
| NC(=O)COCCN1CCN(C(c2ccccc2)c2ccc(Cl)cc2)CC1 (stereo unspecified) | 5.01 µM (active) |
| COC(=O)C1=C(C)NC(COC(N)=O)=C(C(=O)OC(C)C)C1c1cccc(Cl)c1Cl (stereo unspecified) | 8.91 µM (active) |

system: astro; experiment: as above; conditions: viability, ATP luminescence, 48 h; series mostly up to 45.9 µM
How it was run: as §1

| SMILES | Potency |
| --- | --- |
| NCC(=O)O | inactive |
| O=C(O)CCC(=O)OC[C@@H](NC(=O)C(Cl)Cl)[C@H](O)c1ccc([N+](=O)[O-])cc1 | inactive |
| O=C(COCCOCCOCC(=O)Nc1c(I)cc(I)c(C(=O)O)c1I)Nc1c(I)cc(I)c(C(=O)O)c1I | inactive |
| CC(=O)[C@@]1(O)CC[C@H]2[C@@H]3C[C@H](C)C4=CC(=O)CC[C@]4(C)[C@H]3CC[C@@]21C | inactive |
| C[C@@]12CCC[C@H]1[C@@H]1CC[C@H]3C[C@@H](O)CC[C@]3(C)[C@H]1CC2 | inactive |
| CCCCC(CC)COC(=O)c1ccccc1C(=O)O (stereo unspecified) | inactive |
| N=C(N)c1ccc(OCCCOc2ccc(C(=N)N)cc2)cc1 | 11.2 µM (active) |
| CN=C(N)NC(=O)Nc1c(C)cccc1C | inactive |
| CO[C@@H]1[C@@H](O[C@@H]2O[C@H](C)[C@@H](O[C@H]3C[C@@](C)(O)[C@@H](O)[C@H](C)O3)[C@H](N(C)C)[C@H]2O)[C@@H](CC=O)C[C@@H](C)[C@@H](O[C@@H]2CC[C@H](N(C)C)[C@@H](C)O2)/C=C/C=C/C[C@@H](C)OC(=O)C[C@H]1OC(C)=O | inactive |
| O=C(CCCCC(=O)Nc1c(I)cc(I)c(C(=O)O)c1I)Nc1c(I)cc(I)c(C(=O)O)c1I | inactive |
| OC[C@]1(O)OC[C@@H](O)[C@H](O)[C@@H]1O | inactive |
| CN1CCC(=C2c3ccccc3CCc3cccnc32)CC1 | inactive |
| Cc1ccccc1N1CCN(CCc2nnc3n2CCCC3)CC1 | inactive |
| O=C(NO)c1ccccc1 | inactive |
| Cc1ncc(CO)c(CO)c1O | inactive |
| O=C1CC2(CCCC2)CC(=O)N1CCNCC1COc2ccccc2O1 (stereo unspecified) | inactive |
| CC(=O)OCC[N+](C)(C)C | inactive |
| Oc1ccccc1 | inactive |
| c1ccc(C(O[C@H]2CCCN(CCc3ccc4c(c3)OCO4)C2)c2ccccc2)cc1 | inactive |
| CCCCC(=O)OCC(=O)[C@H]1[C@H](C)C[C@H]2[C@@H]3C[C@H](F)C4=CC(=O)C=C[C@]4(C)[C@@]3(F)[C@@H](O)C[C@@]21C | inactive |
| CN1C(CSCC(F)(F)F)Nc2cc(Cl)c(S(N)(=O)=O)cc2S1(=O)=O (stereo unspecified) | inactive |
| COc1cc(C=O)ccc1O | inactive |
| O=C(O)/C=C(\CC(=O)O)C(=O)O | inactive |
| O=C(CCCCCCCCC#CI)Oc1ccccc1 | inactive |
| NC(=O)COCCN1CCN(C(c2ccccc2)c2ccc(Cl)cc2)CC1 (stereo unspecified) | inactive |
| CC(=O)OCC(=O)[C@@]1(O)[C@H](OC(C)=O)C[C@H]2[C@@H]3CCC4=CC(=O)C=C[C@]4(C)[C@@]3(F)[C@@H](O)C[C@@]21C | inactive |
| O=C(c1ccccc1)c1ccccc1 | inactive |
